Test results from PubChem BioAssay (NCATS).

Key:
[1] = qHTS profiling of the MIPE4 collection as inhibitors of Plasmodium falciparum (3D7) proliferation (AID 743344);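 also: scaled between DMSO vehicle wells and 0.29 µM artemisinin as full inhibition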; settings: P. falciparum 3D7 in erythrocytes, SYBR Green DNA fluorescence, 72 h; at 28.5 µM unless noted
Outline: (§1)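 Parasite DNA was quantified by SYBR Green I fluorescence (ex 485, em 535 nm) after overnight lysis in saponin/Triton buffer at room temperature. Cultures at 0.3% parasitemia and 2.5% hematocrit were first exposed to compound for 72 h at 37 C; signals were normalised to artemisinin (0.29 uM) and vehicle wells.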

[2] = qHTS profiling of the MIPE4 collection as inhibitors of Plasmodium falciparum (DD2) proliferation (AID 743345); settings: P. falciparum Dd2 in erythrocytes, SYBR Green DNA, 72 h; at 28.5 µM unless noted
Outline: as §1

[3] = qHTS profiling of the MIPE4 collection as inhibitors of Plasmodium falciparum (DD2) proliferation (Rep 2) (AID 743346); settings: P. falciparum Dd2 in erythrocytes, SYBR Green DNA, 72 h; at 28.5 µM unless noted
Outline: as §1

[4] = qHTS profiling of the MIPE4 collection as inhibitors of Plasmodium falciparum (HB3) proliferation (AID 743347);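 also: plate controls were DMSO vehicle wells for no effect and artemisinin wells for full effect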; settings: P. falciparum HB3 in erythrocytes, SYBR Green DNA, 72 h
Outline: as §1

[5] = High-throughput drug toxicity screening in the BPDCN cell line Gen2.2 (AID 1224824); settings: Gen2.2 BPDCN cells; at 45.8 µM (top of the series) unless noted;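 also: cells exposed to compounds for 48 h before reading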
Outline: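 Gen2.2, 500 cells/well, phenol red-free RPMI/10% FBS/Pen-Strep; 48 h cpd, 37 °C/5% CO2; CTG lum, 15 min RT. Norm: DMSO = 100%, bortezomib 9.2 uM final = 0%.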

[6] = High-throughput drug toxicity screening in the BPDCN cell line Cal-1 (AID 1224825); settings: Cal-1 BPDCN cell viability, qHTS; at 45.8 µM (top of the series) unless noted;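 also: cells exposed to compounds for 48 h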
Outline: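 Percent activity derived from CellTiter-Glo luminescence, scaling DMSO to 100% and 9.2 uM final bortezomib to 0%. BPDCN Cal-1 cells (500/well, RPMI plus 10% FBS) incubated with compounds 48 hours at 37C before reading.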

[7] = at 28.5 µM unless noted

Compound	parasite growth, % of DMSO control [1]	parasite growth remaining, % of DMSO control (lower = more inhibition) [2]	parasite growth, % of control (lower = inhibition) [3]	growth, % of control [4, 7]	cell viability, % of control (lower = more cytotoxic) [5]	viability (% of control) [6]	growth, % of control ([4]; at 9.64 µM (top of the series))	growth, % of control ([4]; at 28.5 µM)
Cc1cc(N2CCOCC2)cc2[nH]c(-c3c(NC[C@@H](O)c4cccc(Cl)c4)cc[nH]c3=O)nc12	5.92%	15.8%	14%	3.57%	25%	3.1%	–	–
CCOc1ccccc1OCCNC(C)Cc1ccc(OC)c(S(N)(=O)=O)c1 (configuration not stated)	65.8%	84.6%	54.9%	90.8%	122%	97.4%	–	–
COc1cc2c(NC3CCN(C(C)C)CC3)nc(C3CCCCC3)nc2cc1OCCCN1CCCC1	5.09%	6.68%	10.3%	4.41%	9.63%	4.14%	–	–
CN(C)CC(C)(C)CNc1nn2c(-c3ccccc3)nnc2cc1C1CCC1	20%	21.9%	40.5%	48.8%	13.9%	3.65%	–	–
COC(=O)Nc1nc2ccc(C(=O)c3ccc(F)cc3)cc2[nH]1	66.2%	96.2%	69.2%	61.7%	78.4%	25%	–	–
Cc1c(Cn2c(C)nc3c(C(=O)O)cc(N4CCOCC4)cc32)cccc1C(F)(F)F	72.5%	93.9%	104%	124%	52.8%	70.7%	–	–
CNC(=O)c1nn(C)c2c1C(C)(C)Cc1cnc(Nc3ccc(N4CCN(C)CC4)cc3)nc1-2	6.38%	11.1%	6.77%	3.32%	3.63%	3.8%	–	–
CC(C)(O)c1cc2nc(-c3cnc(N)nc3)nc(N3CCOCC3)c2s1	10.6%	10.4%	10%	2.52%	33.5%	24%	–	–
CNC(=O)c1ccccc1Nc1nc(Nc2ccc(N3CCOCC3)cc2OC)ncc1Cl	10.8%	10.3%	22.9%	7.48%	18.7%	7.05%	–	–
Nc1ccn([C@@H]2CS[C@H](CO)O2)c(=O)n1	404% [at 57.5 µM]	100% [at 57.5 µM]	146% [at 57.5 µM]	263% [at 57.5 µM]	218% [at 92.2 µM]	11% [at 92.2 µM]	–	–
O=C(O)C1(Cc2cccc(Nc3nccs3)n2)CCC(Oc2cccc(Cl)c2F)CC1 (configuration not stated)	63.9%	98.3%	59.5%	92%	88.8%	33.8%	–	–
COc1cc(Nc2ncc(F)c(Nc3ccc4c(n3)N(COP(=O)(O)O)C(=O)C(C)(C)O4)n2)cc(OC)c1OC	19.5%	87.2%	22.9%	11.1%	56.3%	10.3%	–	–
CCc1c2c(nc3ccc(O)cc13)-c1cc3c(c(=O)n1C2)COC(=O)[C@]3(O)CC	13.6%	12.1%	19.1%	11.3%	6.79%	5.47%	–	–
Cc1nc(N)ncc1-c1nc(N2CCOCC2)c2sc(C(C)(C)O)cc2n1	5.28%	8.49%	7.48%	1.99%	38.1%	14%	–	–
Cc1c(NC(=O)OC[C@@H]2COCCN2)cn2ncnc(Nc3ccc4c(cnn4Cc4cccc(F)c4)c3)c12	5.88%	11%	24.7%	11.2%	285%	13.9%	–	–
C[C@@H]1COC(Nc2ccc3ncnc(Nc4ccc(OCc5nccs5)c(Cl)c4)c3c2)=N1	6%	11.5%	27.7%	8.37%	127%	13%	–	–
CC[C@@]1(O)C(=O)OCc2c1cc1n(c2=O)Cc2cc3cc(O)ccc3nc2-1	13.5%	12.6%	16.8%	5.75%	4.43%	3.68%	–	–
CC1COC2(CCN(c3nc(=O)c4cc(C(F)(F)F)cc([N+](=O)[O-])c4s3)CC2)O1 (configuration not stated)	20.5%	–	–	29.9%	104%	110%	–	–
OCCCNc1cc(-c2ccnc(Nc3cccc(Cl)c3)n2)ccn1	5.7%	–	19.1%	6.21%	4.08%	2.53%	–	–
O=C(O)Cn1nnc(-c2cc(N3CCC(Oc4cc(F)ccc4Br)CC3)no2)n1	–	127%	–	95.6%	231%	114%	–	–
COc1c(OCCCN2CCOCC2)ccc2c3n(c(=NC(=O)c4cnc(N)nc4)nc12)CCN3	7.6% [at 9.64 µM]	12% [at 9.64 µM]	–	3.45% [at 9.64 µM]	37.7% [at 23.2 µM]	69.2% [at 23.2 µM]	–	–
O=c1[nH]c(=O)n(C2CCCO2)cc1F (configuration not stated)	–	–	110% [at 57.5 µM]	412% [at 57.5 µM]	130% [at 92.2 µM]	116% [at 92.2 µM]	–	–
COc1ccc(-c2cc3c(C)nc(N)nc3n(C3CCC(OCCO)CC3)c2=O)cn1 (configuration not stated)	5.2%	–	7.09%	3.04%	9.04%	3.91%	–	–
CCC1=C[C@@H]2CN(C1)Cc1c([nH]c3ccccc13)[C@@](C(=O)OC)(c1cc3c(cc1OC)N(C)[C@@H]1[C@@](O)(C(=O)OC)[C@H](OC(C)=O)[C@]4(CC)C=CCN5CC[C@]31[C@@H]54)C2	–	7.41%	20.6%	8.82%	28.9%	14.5%	–	–
C[C@H]1C[C@@H]2[C@@H]([C@@H](O)C[C@@]3(C)[C@H]2CC[C@]3(O)C(=O)CO)[C@@]2(C)C=CC(=O)C=C12	–	–	–	–	111%	53.2%	93.3%	57.2%
Nc1ccc(S(=O)(=O)Nc2ncccn2)cc1	–	–	69.1%	63.8%	115%	103%	–	–

Compound	parasite growth, % of DMSO control [1]	parasite growth remaining, % of DMSO control (lower = more inhibition) [2]	parasite growth, % of control (lower = inhibition) [3]	growth, % of control [4, 7]	cell viability, % of control (lower = more cytotoxic) [5]	viability (% of control) [6]	growth, % of control ([4]; at 9.64 µM (top of the series))	growth, % of control ([4]; at 28.5 µM)
COc1cccc(-c2ccc(NC(=O)C3=C(C(=O)O)CCC3)c(F)c2)c1	64.2%	–	53%	78.8%	19%	4.11%	–	–
O=C(c1cncc(Br)c1)N1CCC(N2CCCC2)CC1	102%	–	–	96.9%	144%	126%	–	–
Cn1cc(-c2ccncc2)c(-c2ccc(OCc3ccc4ccccc4n3)cc2)n1	83.3%	98.3%	–	65.2%	56.4%	38.2%	–	–
Cc1cn2cc(C(=O)N(C)CCO)cc(N[C@@H]3CCOc4cccc(C)c43)c2n1	–	86.7%	47.2%	47.6%	152%	114%	–	–
O=C1CCC[C@@H]2[C@H]3CCC[N+]4([O-])CCC[C@@H](CN12)[C@@H]34 (some centres not stated)	64.9%	33.8%	–	68.6%	92.5%	100%	–	–
CCn1nnc2c(N3CCOCC3)nc(-c3ccc(NC(=O)Nc4ccc(C(=O)N5CCN(C)CC5)cc4)cc3)nc21	6.79%	–	13.6%	5.28%	28.1%	26.6%	–	–
COc1ccc(C(=O)CC2(O)C(=O)Nc3c(Cl)ccc(Cl)c32)cc1 (configuration not stated)	–	–	75.9%	62.1%	26.7%	11.2%	–	–
CCn1cc(-c2ccnc3[nH]c(-c4cccc(CN(C)C)c4)cc23)c(-c2ccc(NC(=O)N(C)C)cc2)n1	5%	–	–	5.95%	3.65%	2.71%	–	–
CCCn1c(=O)c2[nH]c(-c3cnn(Cc4cccc(C(F)(F)F)c4)c3)nc2n(CC)c1=O	62.2%	–	43.2%	51.8%	49.4%	107%	–	–
COc1cc(C(=O)N2CCC(N3CCN(C)CC3)CC2)ccc1Nc1ncc2c(n1)N(C)c1ccccc1C(=O)N2C	5.57%	7.18%	–	5.31%	2.17%	3.29%	–	–
COC(=O)Nc1ccc(-c2nc(N3CCOCC3)c3cnn(C4CCN(Cc5cccnc5)CC4)c3n2)cc1	–	7.48%	9.27%	4.59%	4.27%	3.04%	–	–
COc1cccc(Nc2c(C(N)=O)cnc3c(C)cc(S(=O)(=O)c4cccc(C(=O)N(C)C)c4)cc23)c1	–	–	40% [at 9.64 µM]	90% [at 9.64 µM]	216% [at 23.2 µM]	108% [at 23.2 µM]	–	–
CN(C1CCc2c(c3ccccc3n2CC(=O)O)C1)S(=O)(=O)c1ccc(F)cc1 (configuration not stated)	–	93.1%	19%	19.9%	243%	39.5%	–	–
CS(=O)(=O)c1ccc(-c2cnc(N)c(C(=O)Nc3ccccc3)n2)cc1	7.85%	–	7.67%	2.44%	99.6%	41.5%	–	–
Cc1ccc(NC(=O)C2(c3ccc4c(c3)OC(F)(F)O4)CC2)nc1-c1cccc(C(=O)O)c1	–	6.69%	7.61%	5.22%	8.23%	6.82%	–	–
CC1(C)O[C@@H]2C[C@@H]3[C@H]4C[C@@H](F)C5=CC(=O)C=C[C@]5(C)[C@@]4(F)[C@@H](O)C[C@]3(C)[C@]2(C(=O)CO)O1	–	97%	53.7%	76%	45.3%	54.5%	–	–
Cn1c2ccccc2c2c3c(c4c5ccccc5n(CCC#N)c4c21)CNC3=O	–	7.7%	30.7%	54.6%	12.7%	15.7%	–	–
COc1ccc2c(OCc3nnc4ccc(-c5ccccc5)nn34)ccnc2c1	53.1%	97.5%	–	59.2%	170%	105%	–	–
COc1cc2c(cc1-c1c(C)noc1C)ncc1[nH]c(=O)n([C@H](C)c3ccccn3)c12	–	97.3%	86.2%	74.1%	65.5%	7.22%	–	–
Clc1cccc(-c2nnnn2Cc2cccnc2)c1Cl	–	95.6%	84.8%	86.1%	164%	95.3%	–	–
Cc1cc(C(=O)N2CCN(c3cccc(Cl)c3)CC2)n(-c2ccccc2)n1	–	107%	98.6%	108%	88.4%	18.2%	–	–
COCCOc1ccc2c(c1)ncn2-c1ccc2cccc(N3CCC(N)CC3)c2n1	–	7.14%	–	4.14%	3.06%	1.98%	–	–
COc1cc(-c2nn(C3CCC(N4CCN(C(C)=O)CC4)CC3)c3ncnc(N)c23)ccc1NC(=O)c1cc2ccccc2n1C (configuration not stated)	5.39%	12.1%	–	7.32%	34.5%	9.55%	–	–
Nc1ncnc2c1c(-c1cnc3[nH]ccc3c1)nn2C1CCCC1	6.52%	–	8.28%	2.85%	7.53%	3.58%	–	–
NC1(Cc2ccc(Cl)cc2)CCN(c2ncnc3[nH]ccc23)CC1	19.2%	–	23.9%	5.59%	12.2%	22.9%	–	–
CN(C)Cc1c(C(=O)NCCOc2ccc(C(=O)NO)cc2)oc2ccccc12	–	7.04%	7.09%	6.43%	38.7%	5.5%	–	–
